Experimental data from PubChem BioAssay AID1259343 (VanderVen Lab, College of Veterinary Medicine, Cornell …, 2017).
In all, about 6,200 compounds went through this assay and about 2,900 (47%) were called active. The set was probably picked from earlier hits. The list shows a part of the results. Values without a mark were called inactive. Rule as the data show it: active = inhibition above about 50%; inactive = the rest.

assay: Mycobacterium tuberculosis growth inhibition, primary screen (AID 1259343); details: inhibition: at 10 µM, hits give high values; outcome: 10 uM

Compound | inhibition
O=S(=O)(NC1CCCCCC1)c1ccc(Cl)cc1 | 76.5% (active)
CCCSc1nsc(SCCC)c1C#N | 97.4% (active)
COc1ccc([C@H]2Oc3cc(OC)cc(OC)c3C[C@H]2O)cc1 | 70.8% (active)
CC(C)(C)c1ccc2c(c1)CC(CNC(=O)/C=C/c1ccccc1)O2 (stereo not drawn) | 27.2%
COc1ccc(Nc2ncc([N+](=O)[O-])cc2[N+](=O)[O-])cc1 | inactive
CC(C)(C)c1cc(C(c2ccncc2)N2CCOCC2)cc(C(C)(C)C)c1O (stereo not drawn) | 94.5% (active)
O=S(=O)(NC1CCCCCC1)c1ccc(F)c(F)c1 | -47.6%
O=C(CSc1nnc(Cc2cccs2)n1C1CC1)N1CCOC1=O | -19.6%
COCC(Nc1ncc(Br)cn1)c1ccc(C)o1 (stereo not drawn) | 38.8%
CC(Oc1ccc(F)cc1)c1n[nH]c(=S)o1 (stereo not drawn) | -17.5%
Fc1ccccc1CCNc1ncnc2ccc(Cl)cc12 | 60.7% (active)
CN(Cc1ccc(O)cc1)C(=O)C1=NOC(c2ccccc2)C1 (stereo not drawn) | 66.5% (active)
O=C(C=Cc1ccco1)Nc1sc2c(c1C(=O)O)CCCC2 | 8.18%
CC(C)CC1=NN(C(=O)c2cccc(Br)c2)C(O)(C(F)(F)F)C1 (stereo not drawn) | 23%
COc1cccc(-c2cc(CC(=O)NC3CCCC3)no2)c1 | 19.6%
COc1cc(NC(=O)C2(c3ccccc3)CC2)c(OC)cc1Cl | 16.5%
CN1CCC(=C2c3ccccc3Sc3ccccc32)CC1 | 60.1% (active)
S=c1nnc2c3ccccc3[nH]c2n1CCc1ccccc1 | 18%
ClC12CC3CC(C1)CC(c1nnc(-c4ccco4)o1)(C3)C2 | 12.4%
CCc1cc(=O)[nH]c(-n2nc(C)cc2NC(=O)c2cccc(C)c2)n1 | 101% (active)
FC(F)(F)c1nnc(N2CCN(c3ccc(Cl)cc3)CC2)s1 | 18.9%
CCS(=O)(=O)c1ccc(-c2cccc(NS(=O)(=O)c3ccc(C)cc3C)c2)nn1 | 99.5% (active)
COc1cc(OC)c2c(=O)c(-c3ccccc3)coc2c1 | 70.5% (active)
Clc1ccc2nnc(-c3ccc(Br)cc3)n2n1 | 68.1% (active)
CCCc1cc(NCc2cccnc2)n2ncc(-c3ccccc3)c2n1 | 13.7%
CCCc1cc(=O)[nH]c(-n2nc(C)cc2NC(=O)c2cc(OC)c(OC)c(OC)c2)n1 | 100% (active)

Compound | inhibition
FC(F)Oc1ccc(-c2csc(=Nc3cccnc3)n2CC2CCCO2)cc1 (stereo not drawn) | 38.5%
OCC1(CCOc2ccccc2)CCN(c2ncnc3sccc23)CC1 | 20.1%
COc1ccc(/C=C2\C=C(c3ccccc3)N(c3ccc4ccccc4c3)C2=O)cc1 | 74.9% (active)
Cc1ccc(Oc2ncccc2CNc2ncccn2)c(F)c1F | 23.9%
O=C(O)c1cn(Cc2ccccc2)nc1OCc1ccccc1 | 72.7% (active)
COc1cccc(-c2ccnc3[nH]n(-c4ccccc4)c(=O)c23)c1 | 46.4%
Fc1ccccc1-c1nnc(-c2ccc3c(c2)OCO3)o1 | -0.93%
Cc1ccc(Sc2ccc(C(=O)NC3CC3)cn2)cc1 | 11.2%
CCCc1cc(=O)[nH]c(-n2nc(C)cc2NC(=O)CC(c2ccccc2)c2ccccc2)n1 | 101% (active)
Cc1cc(-c2nnn(CC3(O)CCCCC3)n2)ccc1F | 86.8% (active)
CC(Nc1nccc(C(F)(F)F)n1)c1ccc(C#N)cc1 (stereo not drawn) | 22.5%
Oc1c(Br)cc2oc3c(c2c1C=NCc1ccncc1)CCCC3 | 84% (active)
CN(Cc1ccsc1)C(=O)Nc1ccc(C(F)(F)F)cc1 | 44.2%
N#CC(C#N)=C1C=C2C=C(N3CCCCC3)CCC2CC1 (stereo not drawn) | 49%
Cc1cc(OCC(O)CN(Cc2ccccc2)C(C)(C)C)ccc1[N+](=O)[O-] (stereo not drawn) | 0.53%
CCC(CC)NC(=O)c1ccc(N2CCCCC2)c([N+](=O)[O-])c1 | 96.8% (active)
Cc1cccc2c(=O)n(CC(=O)NCCc3cccc(F)c3)cnc12 | 25.4%
O=c1ccc(-c2ccco2)nn1Cc1cccc2ccccc12 | 37%
Cc1cc(Br)ccc1NCc1ccc(C#N)cc1 | 35.3%
Fc1ccc(OCc2noc(-c3cccs3)n2)c(Br)c1 | -15.9%
CS(=O)(=O)c1nc(-c2ccc(F)cc2)cc(C(F)(F)F)n1 | 101% (active)
O=C(Nc1cnc(-c2ccccc2)nc1)C1CCCC1 | 48.4%
Cc1cccc(N2CCN(c3ccc4nnc(C5CC5)n4n3)CC2)c1C | 85.7% (active)
COc1ccc(OCCSC2=Nc3ccccc3C3CC=NN23)cc1 (stereo not drawn) | 45.9%
N#Cc1ccc(CN2CC=C(c3ccc(O)cc3)CC2)c(F)c1 | -43%
Cc1c[nH]c(=O)n1-c1ccc(C(=O)N2CCCC2c2ccccc2)cc1 (stereo not drawn) | -8.28%

Compound | inhibition
CSc1ncc(Cl)c(C(=O)C(C#N)c2nc3ccc(Br)cc3c(=O)[nH]2)n1 (stereo not drawn) | 15.1%
C/C(=C\c1ccco1)CN1CCN(c2nc3cc(C)ccc3o2)CC1 | 94.4% (active)
O=c1c2ccccc2nnn1Cc1ccc(Cl)cc1 | 103% (active)
CN(CC(N)=O)S(=O)(=O)c1cc2cc(Cl)ccc2s1 | 90.5% (active)
CCC(CC)C(=O)Nc1cc(-c2cccs2)nn1-c1nc(C)c(C)c(=O)[nH]1 | -21.5%
O=c1c(NCc2ccc(F)cc2)nccn1Cc1ccc(Cl)cc1 | 96.5% (active)
CC(C)C1Oc2ccccc2C2CC(c3ccccc3)=NN21 (stereo not drawn) | 63.4% (active)
Cc1ccc(S(=O)(=O)NCC2COc3ccccc3C2)cc1F (stereo not drawn) | -9.55%
C=C(C)CN=c1scc(-c2ccco2)n1N=Cc1ccc(O)cc1O | 89.4% (active)
CSc1nc2ccc(N=Cc3c[nH]c4ccccc34)cc2s1 | 95.1% (active)
CCCCc1ccc(NC(=O)COC(=O)C23CCC(=O)N2CCS3)cc1 (stereo not drawn) | 95.3% (active)
c1ccc2sc(CSc3ncnc4sccc34)nc2c1 | 35%
O=S(=O)(NCC1CCC(c2ccccc2)CC1)C1CCOCC1 (stereo not drawn) | -0.68%
C=CCc1c(C)nc2c(-c3ccccc3)cnn2c1NCCOC | 17.5%
Clc1cc(Br)ccc1Oc1ncnc2sccc12 | 70.4% (active)
O=C(Nc1ccc(C(F)(F)F)[nH]c1=O)c1ccccc1 | -22.3%
Cc1c(Cc2ccccc2)c(=O)oc2cc(OCC(N)=O)ccc12 | 62.1% (active)
O=C1c2ccccc2-c2nn(CN3CCN(c4ccccc4)CC3)c3cccc1c23 | 31.3%
COc1ccc(NC(=O)c2ccc3c(c2)NC(=O)C(C)S3)cc1 (stereo not drawn) | 57.4% (active)
Cc1cc(C)cc(NC(=O)CSc2nccn(-c3cccc(F)c3)c2=O)c1 | 66.8% (active)
O=C(OC1CCCC1)c1ccc(NC(=O)C2COCCO2)cc1 (stereo not drawn) | 84.8% (active)
CC(C)Oc1ccc(CCNC(=O)c2cc(COc3ccc(F)c(F)c3)on2)cc1 | inactive
Cc1sc2nc[nH]c(=S)c2c1C | 88.8% (active)
COc1cc(C(=O)C=Cc2ccc(OC(F)F)cc2)ccc1O | 17.6%
CC1(c2ccco2)NC(=S)N(c2ccccc2)N1 (stereo not drawn) | 76.4% (active)
Clc1ccc(-c2csc(NCC3CCCO3)n2)c(Cl)c1 (stereo not drawn) | 77.3% (active)

Compound | inhibition
CCOc1ccc(N=C2NC(=O)C(CC(=O)c3ccccc3)S2)cc1 (stereo not drawn) | 54.9% (active)
CC(C)(C)c1ccc(C=NOCc2ccc([N+](=O)[O-])cc2)cc1 | -20.2%
COc1cccc(C2c3c(oc4cc(C)c(C)cc4c3=O)C(=O)N2c2nccs2)c1OC (stereo not drawn) | -18.6%
OCC#CCSc1nnc(-c2ccccc2Br)o1 | 99.2% (active)
Clc1ccc(C(Cn2ccnc2)OCc2c(Cl)cccc2Cl)c(Cl)c1 (stereo not drawn) | -47.1%
O=C(Nc1nc(-c2nc3ccccc3s2)cs1)c1ccc([N+](=O)[O-])o1 | -46.3%
Clc1ccc2nc(SCCC3CCCCC3)[nH]c2c1 | 23.7%
CCCCc1nnc(NC(=O)N2CCc3ccccc3C2)s1 | 33.5%
CCCc1ccc(CN2CCN(Cc3cccc(F)c3)CC2)o1 | 45.4%
COc1ccc2cc(CN(C)C(=O)CCl)ccc2c1 | inactive
CCc1csc(Cn2cc(C(C)c3ccccc3)nn2)n1 (stereo not drawn) | -13.5%
Cc1ccc(NC2CCCN(C(=O)c3cc4ccccc4o3)C2)cc1C (stereo not drawn) | inactive
Cc1ccc(Cn2ncc3c(Nc4ccc(C)cc4)ncnc32)cc1 | 35.1%
COc1ccc(-c2noc(Cc3ccc(F)c(Br)c3)n2)cn1 | 58.1% (active)
Cc1oc(-c2ccccc2Cl)cc1CO | 35.3%
Cc1cc(=O)[nH]c(-n2nc(C)cc2NC(=O)c2ccco2)n1 | 101% (active)
CCOC(=O)C1=C(O)CSC1=Nc1ccc(Cl)cc1 | 16.2%
Oc1cccc(OCc2cccc(C(F)(F)F)c2)c1 | 89.2% (active)
N#Cc1nc(C2CC2)oc1N1CCN(C(=O)Nc2ccccc2)CC1 | 21.4%
c1ccc(CCc2noc(CN3CCN(c4nc5ccccc5s4)CC3)n2)cc1 | 89.5% (active)
Cc1cccc(OC(C)C(=O)Nc2nc(C(C)C)cs2)c1 (stereo not drawn) | 29.5%
O=C(NCCOc1ccccc1F)C12CC3CC(CC(C3)C1)C2 | 31.1%
O=C(Cc1ccccc1)N1CCC(Cc2ccc(-c3ccccc3)cc2)CC1 | 72.6% (active)
Cc1cc(=O)[nH]c(-n2nc(C)cc2NC(=O)c2ccccc2)n1 | 101% (active)
Cc1cc2c(F)ccc(C)c2nc1N1CCC(O)(C(=O)O)CC1 | 86% (active)
